Out of some 22,000 compounds screened, about 220 (1%) were called active. Only a selection was taken, and actives are over-represented in it overall. Values without a mark were called inactive. No stated cut-off is given here; in the data, active means inhibition above about 35%; inactive means the rest.

The target in this assay is Mitogen-activated protein kinase kinase kinase 5 (Homo sapiens) (UniProt Q99683). As to the kind of experiment: ASK1 kinase inhibitors, primary screen, biochemical, AlphaScreen (AID 1159602).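 Further: 0% = median of compound wells and 100% = no enzyme.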 The following applies: AlphaScreen MKK6 phosphorylation by ASK1, luminescence; at 7.44 µM; active compounds read high. On the technique in general: In Alpha technology, singlet oxygen from a donor bead excites a nearby acceptor bead.
Chain of Mitogen-activated protein kinase kinase kinase 5 (Homo sapiens) (Q99683 whole entry, looked up): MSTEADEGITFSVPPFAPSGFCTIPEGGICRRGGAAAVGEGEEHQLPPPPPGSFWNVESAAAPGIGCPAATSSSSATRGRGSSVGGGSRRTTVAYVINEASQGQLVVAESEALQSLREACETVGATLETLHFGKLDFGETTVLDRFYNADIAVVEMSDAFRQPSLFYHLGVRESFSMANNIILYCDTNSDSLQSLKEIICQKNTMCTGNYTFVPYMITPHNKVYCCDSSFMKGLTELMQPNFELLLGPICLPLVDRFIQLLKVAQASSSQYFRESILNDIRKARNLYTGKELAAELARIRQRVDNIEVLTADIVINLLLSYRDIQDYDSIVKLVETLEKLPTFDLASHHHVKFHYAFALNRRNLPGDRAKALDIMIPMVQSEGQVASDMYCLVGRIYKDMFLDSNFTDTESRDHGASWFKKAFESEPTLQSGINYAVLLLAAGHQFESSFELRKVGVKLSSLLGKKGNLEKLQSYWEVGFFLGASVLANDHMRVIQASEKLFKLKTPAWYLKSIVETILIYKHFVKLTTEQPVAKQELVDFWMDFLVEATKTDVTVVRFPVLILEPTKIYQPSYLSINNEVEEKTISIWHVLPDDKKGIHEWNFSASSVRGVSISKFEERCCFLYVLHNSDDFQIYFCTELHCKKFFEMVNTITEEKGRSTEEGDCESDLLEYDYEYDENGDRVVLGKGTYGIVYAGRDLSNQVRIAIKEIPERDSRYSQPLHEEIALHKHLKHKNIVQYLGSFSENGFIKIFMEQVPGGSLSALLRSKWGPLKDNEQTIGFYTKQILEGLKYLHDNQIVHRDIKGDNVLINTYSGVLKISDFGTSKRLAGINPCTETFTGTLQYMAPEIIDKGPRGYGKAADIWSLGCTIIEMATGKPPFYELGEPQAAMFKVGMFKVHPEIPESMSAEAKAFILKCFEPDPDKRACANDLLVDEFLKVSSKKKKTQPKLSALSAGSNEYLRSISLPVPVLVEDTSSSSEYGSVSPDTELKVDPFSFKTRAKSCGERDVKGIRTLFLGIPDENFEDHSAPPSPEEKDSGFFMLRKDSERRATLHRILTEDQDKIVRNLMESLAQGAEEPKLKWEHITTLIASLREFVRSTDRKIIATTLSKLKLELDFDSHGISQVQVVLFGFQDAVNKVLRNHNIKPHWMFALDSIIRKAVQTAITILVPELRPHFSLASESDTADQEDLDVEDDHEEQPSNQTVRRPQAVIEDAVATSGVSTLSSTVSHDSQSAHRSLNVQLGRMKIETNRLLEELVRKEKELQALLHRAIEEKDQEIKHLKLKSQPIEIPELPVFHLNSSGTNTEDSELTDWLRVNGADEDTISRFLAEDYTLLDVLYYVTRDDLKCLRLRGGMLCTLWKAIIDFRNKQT
Consider `c1ccc(CNc2nc(N3CCN(c4ccccn4)CC3)nc3c2ncn3-c2ccsc2)cc1`, for which the inhibition is 19.3%. For `c1ccc(-n2cnc3c(NCCN4CCOCC4)nc(Nc4ccc(-n5ccnc5)cc4)nc32)cc1` the value was 5.99%; for `COc1cc(Nc2nc(NCc3cccc(C(F)(F)F)c3)c3ncn(-c4ccsc4)c3n2)cc(OC)c1OC`, 15.7%.

For the compound `COc1ccc(-c2cnc3ccc4ccccc4c3c2)cc1`, the inhibition is -3.77%. Take `FC(F)(F)c1cnc(Nc2ccc(N3CCOCC3)cc2)cc1-n1ncc2ccccc21`: the inhibition is -0.62%. Under `Cc1ncn(-c2ccc(Nc3nccc(N4CCc5[nH]ncc5C4)n3)cc2)n1` stands -13.8%; under `O=C1CCCN1CCn1cnc2c(NCc3cccc(C(F)(F)F)c3)nc(N3CCN(Cc4ccc5c(c4)OCO5)CC3)nc21`, 15.8%; under `CC(C)N(CCNC(=O)c1ccnc(Nc2ccc(C(F)(F)F)cc2)c1)C(C)C`, 7.8%. For `c1cnc(Nc2nc(NCc3cccnc3)c3ncn(C4CCCCC4)c3n2)nc1` the value was 5.63%; for `CCNc1nc(NCCOc2ccccc2)c2ncn(Cc3ccc(C(F)(F)F)cc3)c2n1`, -5.64%. In the case of `COc1ccc(CCNC(=O)c2cccc(-c3ccc(C(N)=O)cc3)n2)cc1`, the inhibition was 0.41%.

Take `NC(=O)c1cccc(N2CCCC2CO)n1` (stereo not given): the inhibition was 1.37%. Under `c1ccc(Oc2ccc(Nc3nc(Nc4ccccn4)nc4c3ncn4-c3ccsc3)cc2)cc1` stands 2.93%; under `c1ccc(CCCNc2nccc(Nc3ccncn3)n2)cc1`, 12.3%.

Consider `c1ccc2[nH]c(CNc3ncnc4nc(Nc5ccncn5)[nH]c34)nc2c1`, for which the inhibition is -8.27%. Turning to `CC(C)[C@@H](O)C(=O)N1CCC[C@@H]1C(=O)Nc1ccc2[nH]ncc2c1`, the inhibition was 4.14%. As to `COc1ccc(CCNc2cc(NCc3cccnc3)nc(N)n2)cc1`, the inhibition was -6.16%.

In the case of `CCCNc1ncnc2c1nc(N1CCN(c3ccccn3)CC1)n2C(C)C`, the inhibition was -14.9%. For `O=C(NCCCN1CCCC1=O)C1CCN(c2ccc(Cl)nn2)CC1` the value was -13.9%; for `c1cn(-c2ccc(Nc3nc4ncnc(NC5CC5)c4[nH]3)cc2)cn1`, 18.6%.

With `CCN(CC)C(=O)C1CCCN(c2nc(Nc3ccc(NC(C)=O)cc3)c3ncn(C4CCCCC4)c3n2)C1` (stereo not given), the inhibition was -11%. Under `O=C1CCCN1CCn1cnc2c(NC3CC3)nc(NCc3ccc4c(c3)OCO4)nc21` stands -15.8%; under `COc1cc2nc(Cl)nc(NC3CC3)c2cc1OC`, -7.49%; under `CC(C)N(CCNc1nc(Nc2ccccc2)nc2c1ncn2C(C)C)C(C)C`, 6.04%. Under `Nc1cccc(-c2cncc(C(=O)NCCOc3ccccc3)c2)c1` stands 1.06%. Under `Nc1nc(NCCO)cc(N2CCOCC2)n1` stands -6.61%.

For the compound `COc1cc2nc(Nc3nccc4ccccc34)nc(Nc3ccccc3)c2cc1OC`, the inhibition is -29.2%. Take `COc1cc(-c2cn[nH]c2)ccc1C(=O)NCCc1cccs1`: the inhibition was 15.3%. In the case of `COC(=O)c1cccc(-n2ncc3cc(Nc4ccccc4)ccc32)c1`, the inhibition was -20.5%.

With `O=C([C@@H](O)CSc1ccc(Br)cc1)N1CCC(Nc2ccc3[nH]ncc3c2)CC1`, the inhibition is -0.23%. Under `CNC(=O)c1cc(F)ccc1Nc1cc(Nc2ccc3c(c2)CCC(=O)N3)ncc1C(F)(F)F` stands 2.41%; under `COc1cc(NC(=O)c2ccnc(N3CCC(N4CCOCC4)CC3)c2)cc(OC)c1OC`, 1.9%. Under `CC(=O)Nc1ccc(Nc2cc(C)nc(NCc3ccc4c(c3)OCO4)n2)cc1` stands 5.86%; under `O=C(Nc1ccc(N2CCOCC2)cc1)c1cccc(N2CCC(N3CCOCC3)CC2)n1`, 13.2%.

For `O=C1CCCN1CCCNc1nccc(NC2CCN(Cc3ccccc3)CC2)n1`, the inhibition was -6.87%.

On to `Nc1nc(NCc2nc3ccccc3[nH]2)cc(N2CCN(Cc3ccc4c(c3)OCO4)CC2)n1`, for which the inhibition is 1.22%. For `Nc1nc(NCc2cccc(C(F)(F)F)c2)cc(NCc2ccc3c(c2)OCO3)n1` the value was -4.13%; for `CCNc1nc(C(=O)NCc2ccccc2)cs1`, -2.48%; for `Cc1nn(C)c(C)c1-c1nc(C(=O)NCCc2ccc(O)cc2)cs1`, 4.91%.

For `Cc1noc(C)c1-c1nc(NC2CC2)c2ncn(-c3ccsc3)c2n1`, the inhibition was -7.13%. With `COc1cc(Nc2nc(N3CCc4ccccc4C3)nc3c2ncn3-c2ccsc2)cc(OC)c1OC`, the inhibition was 6.46%. Under `Nc1cccc(-c2nc(NCc3nc4ccccc4[nH]3)c3ncn(Cc4ccc(C(F)(F)F)cc4)c3n2)c1` stands -18.3%; under `c1csc(-c2ccnc(Nc3ccc(N4CCOCC4)cc3)n2)c1`, 13.2%. For `O=C(Cc1cccc(Br)c1)Nc1cnn(-c2cccc(C(=O)Nc3ccc(N4CCOCC4)cc3)c2)c1` the value was -2.11%. Under `Cc1cc(Nc2ccc3c(c2)OCO3)nc(Nc2cccc(N(C)C)c2)n1` stands 62.2% (active). With `COc1ccc(CCNc2cc(C)nc(Nc3cccc(N(C)C)c3)n2)cc1`, the inhibition is 70.9% (active). For `O=C(NCCN1CCOCC1)c1csc(N2CCC(N3CCOCC3)CC2)n1` the value was -5.25%; for `CC(C)n1cnc2c(NC3CCN(Cc4ccccc4)CC3)nc(-c3ccc(N4CCOCC4)nc3)nc21`, 11%. Under `Cc1cnc(Nc2ccc(N3CCOCC3)cc2)nc1Nc1ccccc1-c1ncn[nH]1` stands -18%; under `NC(=O)c1ccc(-c2nc(Nc3ccc(N4CCOCC4)cc3)c3ncn(-c4ccccc4)c3n2)cc1`, 4.79%; under `CCN(CC)c1nc(NCCc2ccc(O)cc2)nc(Nc2cc(OC)c(OC)c(OC)c2)n1`, 4.75%. Under `CC(=O)c1cccc(-c2nc3ccc(C(=O)NCCO)cc3s2)c1` stands 0.91%; under `O=C(Nc1ccncc1)OC1CCN(C(=O)[C@H](O)COc2ccc(Br)cc2)CC1`, -3.38%.

Consider `COc1ccc(CNc2nc(-c3cccc(OC(F)(F)F)c3)nc3c2ncn3C(C)C)cc1`, for which the inhibition was -11.1%.

On to `CC(=O)Nc1ccc(Nc2ncnc3c2nc(NCCN2CCOCC2)n3C(C)C)cc1`, for which the inhibition is -3.14%. For `NS(=O)(=O)c1ccc(Nc2nccc(-c3cccc(Cl)c3)n2)cc1` the value was -4.08%; for `NC(=O)c1ccc(-c2nc(NCCO)c3ncn(-c4ccsc4)c3n2)cc1`, 0.26%. For `O=C(Nc1ccc(Oc2ccccc2)cc1)c1cncc(-c2ccc(C(=O)NC3CC3)cc2)c1` the value was 9.5%.

For the compound `O=C1CCCN1CCn1cnc2c(Nc3ccc(N4CCOCC4)cc3)nc(Nc3ccccc3)nc21`, the inhibition was 13.9%. Under `COc1ccc(CCNc2ncnc3nc(-c4ccc(C(N)=O)cc4)[nH]c23)cc1` stands -0.94%. For `c1ccc(CN2CCC(Nc3nc(-c4csc5ccccc45)nc4c3ncn4C3CCCCC3)CC2)cc1` the value was -20.4%. Under `COc1cc(Nc2cc(C(=O)NCc3ccccc3)ccn2)cc(OC)c1OC` stands 2.85%; under `CCN(CC)c1nc(NCc2nc3ccccc3[nH]2)nc(N2CCCC2CO)n1` (stereo not given), -6.32%. Regarding `CN1CCN(c2nc(C3COc4ccccc4O3)nc3ccc(-c4cn[nH]c4)cc23)CC1` (stereo not given), the inhibition was 41.7% (active). For `O=C(NCc1ccccc1)c1ccnc(Nc2nccc3ccccc23)c1` the value was -2.15%; for `O=C(NCc1cccc(C(F)(F)F)c1)c1csc(NCc2ccc3c(c2)OCO3)n1`, 8.66%; for `c1ccc(Nc2nccc(Nc3ccc(N4CCOCC4)cc3)n2)cc1`, 25.1%. Under `CCCNC(=O)c1cncc(-c2ccccc2)c1` stands -0.96%; under `CC(C)C[C@H](O)C(=O)NC1CCC(Nc2ccc3[nH]ncc3c2)CC1` (stereo not given in full), -17%; under `O=C(NCCN1CCOCC1)c1cccc(-c2ccc(N3CCOCC3)nc2)c1`, 1.42%. Under `CC(=O)Nc1ccc(NC(=O)c2csc(-c3c(C)nn(C)c3C)n2)cc1` stands 11%; under `O=C(NCC(O)c1ccc(Br)cc1)c1cn(-c2cccc3c(=O)[nH]ccc23)nn1` (stereo not given), 13.4%; under `c1nc(NC2CC2)c2[nH]c(N3CCC(N4CCOCC4)CC3)nc2n1`, -10.6%. As to `Cc1cnc(N2CCc3ccccc3C2)nc1NCCN(C(C)C)C(C)C`, the inhibition is -16.8%. Under `c1cc(-c2cncc(N3CCOCC3)c2)nc(Nc2ccc3c(c2)OCO3)n1` stands -4.36%; under `O=C(NCc1nc2ccncc2[nH]1)c1c(F)cccc1F`, -12.1%. Under `Cc1cc(Nc2ccccc2)nc(NCc2cccnc2)n1` stands -4.25%. With `c1ccc2c(c1)OCC(c1cnc3ccc(-c4cn[nH]c4)cc3n1)O2` (stereo not given), the inhibition was 14.4%.

With `O=C(NC1CC1)c1ccc(-c2nc(NC3CCN(Cc4ccccc4)CC3)c3ncn(C4CCCCC4)c3n2)cc1`, the inhibition is 9.66%. Consider `COc1cc2nc(Nc3ccc4ncccc4c3)nc(Nc3ccc(NC(C)=O)cc3)c2cc1OC`, for which the inhibition is 35.6% (active). Under `COc1cc(Nc2nc(Nc3cccc(N(C)C)c3)nc3nc[nH]c23)cc(OC)c1OC` stands 27%; under `COc1ccc(CCNc2ncnc3c2nc(Nc2cccc(N(C)C)c2)n3C(C)C)cc1`, 27.5%; under `CCCNC(=O)c1csc(Nc2nc3ccccc3n2C)n1`, -7.28%.

Consider `c1ccc(CNc2nc(Nc3cccnc3)nc3c2ncn3-c2ccccc2)cc1`, for which the inhibition was 8.4%. Under `COc1ccc(CCNC(=O)c2ccnc(-c3ccc(C(=O)NC4CC4)cc3)c2)cc1` stands -2.59%.

In general, inhibition refers to the change of the read-out against control, counted positive when it falls.

The record behind these values is PubChem BioAssay AID1159602 (The Scripps Research Institute Molecular Screening Center, 2016).
